Screens as filed in PubChem.
The list is not random: actives were taken first. Their share in the collection is about 11%.
IMPase Li inh = cell-permeable IMPase inhibitors with lithium potentiation. CHO-M1 cells, IP1 TR-FRET (IP-One), carbachol + lithium. Potency, µM (top dose mostly 59.4 µM), without a hit: at the top dose activity, negative = IMPase inhibition, hits mostly inhibitors. 0.35% of 210,000 active; active = well fitted curve in the direction sought with a large enough effect; inconclusive = small, poorly fitted or top-dose-only effect, or another doubt; inactive = no such curve, though single readings can be large; an effect the other way counts as inactive or inconclusive;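 also: IP1 builds up when IMPase is blocked and the TR-FRET signal falls; potency is read from the fitted curve at half-maximal effect; plate controls were basal vehicle for no effect and high inhibitor control for full effect; nearly all actives have a fitted effect of over 50% in size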
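IP1 accumulation measured by competitive TR-FRET in lysed CHO-M1 cells after 30 min compound exposure at 37C, with a small lithium addition to potentiate weak responses. Hill-equation AC50 from ratio and donor-channel data.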
HPGD block = blocks human HPGD enzyme activity | P15428 | purified HPGD, NADH fluorescence kinetic, PGE2 substrate | Potency, µM, for the others: at the highest dose activity change, negative = inhibition, actives largely listed as inhibitors | 4.3% of 150,000 active | AID 894; also: potency is read from the fitted curve at half-maximal effect
Target sequence (P15428 whole entry, looked up): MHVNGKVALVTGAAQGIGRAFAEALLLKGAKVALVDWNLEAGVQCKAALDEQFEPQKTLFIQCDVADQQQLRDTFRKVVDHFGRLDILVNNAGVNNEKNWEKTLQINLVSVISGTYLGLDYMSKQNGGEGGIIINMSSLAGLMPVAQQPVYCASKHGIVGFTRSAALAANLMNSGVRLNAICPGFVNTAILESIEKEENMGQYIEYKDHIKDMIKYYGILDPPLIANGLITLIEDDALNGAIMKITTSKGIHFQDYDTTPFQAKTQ
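20 nM HPGD preincubated 15 min at room temperature with compound in 50 mM Tris-HCl pH 8, 0.01% Tween 20. Started with 1 mM NAD+ and 30 uM prostaglandin E2; NADH fluorescence (360/450 nm) read 5 times over 30-s intervals, last minus first.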
PNC assembly inh = inhibitors of perinucleolar compartment assembly. PC3M PTB-GFP, PNC prevalence imaging, 16 h; hits give low values. activity change (PNC), negative = inhibition, % at 10 µM. AID 2417. 3.1% of 140,000 active;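 active = readout at or below -70, meaning at least 70% loss of cells showing the perinucleolar compartment, a nuclear body marking cancer cells; inconclusive = readout between -30 and a set limit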;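 also: plate controls were DMSO wells for no effect and camptothecin positive control wells for full effect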
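Read-out is percentage of cells bearing a perinucleolar compartment, from automated 20x imaging of fixed, Hoechst-stained PC3M PTB-GFP cells. Cells were seeded 4 h, then exposed 16 h to compound (23 nl of library stock) in duplicate plates.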
IMPase cell inh = IMPase inhibition in cells | 120,000 tested, under 10 active | CHO-M1 cells, IP1 accumulation, HTRF TR-FRET ratio | inhibition (IP1 accumulation), % at 46.1 µM | P97697 | AID 901; active = well fitted curve in the direction sought with a large enough effect in the signal ratio, not every such curve was filed as active; inconclusive = small, poorly fitted or top-dose-only effect, or a change in a side signal; inactive = no such curve, though single readings can be large or run the other way; the % refers to the signal ratio;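 also: cells stimulated with carbachol in lithium chloride buffer; plate controls were DMSO basal wells for no effect and reference inhibitor wells for full effect; higher means more IMPase inhibition seen as more IP1 and lower FRET ratio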
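Cellular IMPase inhibition is scored as a rise in cytosolic IP1, detected by competitive TR-FRET between d2-labelled IP1 and a europium anti-IP1 antibody. M1-expressing CHO cells were stimulated with carbachol for 30 min at 37C, with lithium (50 mM LiCl) present in the buffer.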
12-hLO inh = blocks human 12-lipoxygenase activity. P18054. purified 12-hLO, xylenol orange hydroperoxide absorbance. Potency, µM (doses to about 57.1 µM), for the others: at the highest dose activity change, negative = inhibition, actives largely listed as inhibitors. 0.12% of 150,000 active; active = well fitted curve in the direction sought with a large enough effect; inconclusive = small, poorly fitted or top-dose-only effect, or another doubt; inactive = no such curve, though single readings can be large; an effect the other way counts as inactive or inconclusive; also: potency is read from the fitted curve at half-maximal effect; nearly all actives have a fitted effect of over 55% in size
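Xylenol orange chromogenic assay: hydroperoxide from 12hLO oxidises Fe(II), giving red-shifted Fe(III)-XO absorbance. Conditions: 150 nM enzyme, 40 uM arachidonic acid, 25 mM Hepes pH 7.0, 0.01% Triton X-100, 30 min, room temperature.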
ALDH1A1 inh = ALDH1A1 (human) enzyme inhibition; P00352; Potency, µM (top dose mostly 75.3 µM), for inactives: at the highest dose activity, negative = inhibition, most hits filed as inhibitors; Purified ALDH1A1, NADH fluorescence, propionaldehyde substrate; 7.3% of 220,000 active;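 also: potency is read from the fitted curve at half-maximal effect; plate controls were no enzyme wells and a reference inhibitor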
Target sequence (P00352 whole entry, looked up): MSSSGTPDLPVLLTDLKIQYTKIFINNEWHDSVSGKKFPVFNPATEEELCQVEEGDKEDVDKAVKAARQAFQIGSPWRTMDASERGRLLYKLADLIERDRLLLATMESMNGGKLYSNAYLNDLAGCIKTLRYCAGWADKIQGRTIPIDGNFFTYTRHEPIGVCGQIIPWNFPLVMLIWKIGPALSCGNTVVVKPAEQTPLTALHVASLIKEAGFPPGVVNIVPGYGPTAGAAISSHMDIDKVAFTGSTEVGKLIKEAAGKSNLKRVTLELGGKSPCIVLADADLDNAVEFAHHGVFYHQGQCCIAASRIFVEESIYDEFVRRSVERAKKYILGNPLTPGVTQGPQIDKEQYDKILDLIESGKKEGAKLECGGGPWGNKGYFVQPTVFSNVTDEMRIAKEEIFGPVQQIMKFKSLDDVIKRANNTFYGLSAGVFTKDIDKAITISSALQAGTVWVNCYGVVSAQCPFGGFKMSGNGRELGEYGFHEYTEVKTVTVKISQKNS
The depositor's hits bear a star; ? = inconclusive; · = no result shown; [ ] = another dose, or the depositor's remark. Unless noted, calls follow the shape of the dose curve; as a rule, active = well fitted inhibition curve with a large enough effect (not every such curve was filed as active); inconclusive = small, poorly fitted or top-dose-only effect, or another doubt; inactive = no such curve, though single readings can be large or run the other way. Unless noted, % is scaled to controls: 0 for no effect and ±100 for the full control effect.

SMILES	IMPase Li inh	HPGD block	PNC assembly inh	IMPase cell inh	12-hLO inh	ALDH1A1 inh
CC1CCCC(NC(=O)c2cn(C)c3ccc(S(=O)(=O)N4CCCC4)cc3c2=O)C1C (configuration not stated)	16%[38.3 µM]	-11%	46	1	-1%	5.6µM*
COC(=O)N1CCC2(CC1)CCN(c1ccncc1)CC2	18%	0%	·	·	1%	6%
COc1cc2c(cc1OC)C(c1cccnc1)CC(=O)N2 (configuration not stated)	0%	-5%	-82*	-7	-3%	8%
CC1(C)C[C@@H]2C(=O)CCC3O[C@@]3(C)CCC21 (some centres not stated)	0%	-8%	·	·	5%	5%
CCN(CC)S(=O)(=O)c1ccc(NC(=O)COC(=O)CCc2cc(OC)c(OC)c(OC)c2)cc1	3%	-5%	23	6	2%	2.5µM*
CC1CCCN(C(=O)CSc2nnc(-c3c[nH]c4ccccc34)o2)C1 (configuration not stated)	-13%[38.3 µM]	16µM*	?	7	0%	14µM*
O=C(CSc1n[nH]c(-c2ccccc2)n1)Nc1ccc(N2CCOCC2)cc1	1%	·	·	·	·	22µM*
O=C(Nc1nccs1)C1(S(=O)(=O)c2ccc(Cl)cc2)CC1	·	·	-11	2	-9%	11µM*
CCc1cccc(C)c1NC(=O)CN1C(=O)c2cccc3cccc1c23	·	·	·	2	·	·
COc1ccc(CNC(=O)CN(Cc2ccccc2)S(=O)(=O)c2ccc(Cl)cc2)cc1	43%[38.3 µM]	-14%	23	-1	-3%	?
CN(C)CC(=O)c1ccc(-c2ccccc2)cc1	7%[38.3 µM]	-22%	3	2	-15%	?
COc1cc2c(cc1OC)C1CCC3=C([C@H](C)OC3=O)N1CC2 (some centres not stated)	18%	?	·	·	·	?
O=C(OCCO)c1ccccc1O	0%	-11%	·	·	1%[0.00818 µM]	4%
Cc1c(C(=O)OCC(=O)N2CC(C)OC(C)C2)oc2ccc(Br)cc12 (configuration not stated)	?	?	?	-11	-6%	0.18µM*
CCOc1ccc(-c2nn(-c3ccccc3)cc2C2NC(=O)NC(C)=C2C(=O)OC(C)C)cc1 (configuration not stated)	·	·	·	2	·	·
CCOC(=O)Nc1nnc(-c2ccccc2OC)s1	9%	?	-119*	1	0%	-5%
COc1cc(C(=O)Nc2ccc(S(=O)(=O)Nc3cc(C)nc(C)n3)cc2)cc(OC)c1OC	3%	·	·	·	·	?
COc1c2c(c(C(=O)/C=C/C(C)=C/c3ccccc3)c3c1OCO3)CCN(C)C2	15%	-2%	·	·	·	12%
COc1cc(/C=C2/NC(=O)N(Cc3ccccc3F)C2=O)ccc1Oc1ccc([N+](=O)[O-])cn1	6%	-8%	15	·	1%	0.22µM*
CC(C)=NOCc1ccc(-c2cc(-c3ccccc3)no2)cc1	·	·	·	·	·	1%[13.5 µM]
Cc1nc(C)c(/C(O)=C/c2nc3ccc([N+](=O)[O-])cc3oc2=O)o1	?	·	·	·	·	0.4µM*
CC1=N[C@@](C)(COC(=O)[C@]2(C)N[C@](C)(CO)CO2)COC1=O	-4%	0%	·	·	3%[11.4 µM]	23%[13.5 µM]
CC(=O)Nc1nc(SCc2ccc(Cl)cc2Cl)n[nH]1	-4%[38.3 µM]	1%	?	1	-1%	-3%
Cc1cc(C)nc(SCc2nnc(SCC(=O)Nc3nc(-c4ccccc4)cs3)n2C)n1	18%	-23%	-12	?	1%	-10%
COc1cnc(-c2ccccn2)nc1Sc1ccc(F)cc1	12%	·	·	·	·	7.9µM*
SMILES	IMPase Li inh	HPGD block	PNC assembly inh	IMPase cell inh	12-hLO inh	ALDH1A1 inh
O=C(CSc1ccc2nnc(-c3cccs3)n2n1)N1CCCC1	12%	·	·	·	·	?
CC(=O)CC(=O)Nc1ccccc1	-22%	0%	·	·	-1%	-14%
O=C(CSCc1cccc(Cl)c1)NCc1ccc2c(c1)OCO2	3%[38.3 µM]	13µM*	44	-1	-9%	?
CC(C)[C@H](NC(=O)OC(C)(C)C)c1nnc(S(=O)(=O)Cc2c(F)cccc2Cl)o1	48%[38.3 µM]	5µM*	21	-3	-8%	0%
COCCCCC(=NOCCN)c1ccc(C(F)(F)F)cc1	12%	3%	·	-2	0%	5%
COc1ccc(/C=N/N=C2\SC(CC(=O)O)C(=O)N2c2ccccc2)c(OC)c1 (configuration not stated)	-8%	-18%	25	·	1%	20µM*
COc1cc(-n2c(C)nc3cc(C(=O)N4CCOCC4)ccc32)cc(OC)c1OC	3%[38.3 µM]	32µM*	?	5	-1%	2%
Cc1ccccc1S(=O)(=O)Nc1nc2ccccc2nc1Cl	3.5µM*	·	·	·	·	?
CN(C)S(=O)(=O)c1cccc(NC(=S)Nc2ccc3cn[nH]c3c2)c1	6%	·	·	·	·	22µM*
COc1cc(C(c2c(C)[nH][nH]c2=O)c2c(C)[nH][nH]c2=O)ccc1OC(C)C	-3%	?	-80*	0	-4%	14µM*
Cc1c(Cl)c(S(N)(=O)=O)cc(S(N)(=O)=O)c1NC(=O)c1ccc(Cl)cc1	-9%	-8%	·	·	0%[11.4 µM]	10%[13.5 µM]
Cn1c(=O)cc(SCC(=O)NCC2CCCO2)c2ccccc21 (configuration not stated)	·	·	-8	-11	-5%	13µM*
CC(=O)c1cccc(NC(=O)c2nc3ccccc3n(C)c2=O)c1	·	·	·	6	·	·
O=C(c1cnccn1)N1CCc2ccccc2C1	-4%	·	·	·	·	11%
O=C(NCCCN1CCN(c2ccc(F)cc2)CC1)Nc1ccc(Cl)cc1	·	·	·	-3	·	·
COCCn1c(=O)c(-c2ccc(Cl)cc2)nc2cncnc21	8%	?	·	·	-5%	?
O=C(CCCOc1ccc(Cl)cc1Cl)N1CCN(c2ccccn2)CC1	9%[38.3 µM]	?	-7	?	-22%	-12%
CC(=O)/C(=N/Nc1ccccc1C)N1CCOCC1	14%[38.3 µM]	-27%	-3	-4	3%	18µM*
CC1(C)Cc2c(C#N)c(OCC(=O)c3ccccc3)nc(-c3ccoc3)c2CO1	-26%[38.3 µM]	?	-22	-9	-7%	0.28µM*
COC(=O)c1ccc(NC(=O)CSC2=NCCN2)cc1	0%	-7%	17	7	-4%	-17%
